# From PubChem BioAssay
# FGF22 binding = FGF22 (human) thermal shift binding. Q9HCT0. recombinant FGF22 thermal shift, SYPRO orange fluorescence; percent of sucrose octasulfate shift, DMSO zero. activity (Tm shift, normalised), % at 9.99 µM. hit rate 1.5% among 340,000. AID 651658;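 active means mean Tm shift, scaled 0 neutral to 100 positive control, at about 1.3% or above, every replicate too, limit read from the data; inconclusive means no clear call, values can overlap the other calls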
# Target sequence (Q9HCT0 whole entry, looked up): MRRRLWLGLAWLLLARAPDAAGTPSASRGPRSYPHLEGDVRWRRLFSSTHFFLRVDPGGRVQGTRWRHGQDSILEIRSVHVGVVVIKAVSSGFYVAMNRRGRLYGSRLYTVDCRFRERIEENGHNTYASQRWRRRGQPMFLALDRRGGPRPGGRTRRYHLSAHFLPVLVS
# PglD inh = PglD (C. jejuni) enzyme inhibition. purified PglD enzyme, DTNB colorimetric CoA detection. inhibition, % at 12.5 µM. hit rate 0.098% among 360,000. AID 602405; in the data active means inhibition above about 16%, passing the limit was not always enough; inconclusive means no clear call, values can overlap the other calls
# CDK5 p35 inh = inhibitors of human CDK5/p35 kinase; Recombinant CDK5/p35, ADP-Glo luminescence, 60 min; inhibition, % at 10 µM; hit rate 0.01% among 330,000;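 active means highest replicate inhibition of at least 50% and at least 75% of replicates reaching 50%; inconclusive means only one of the two criteria met; inactive means both criteria failed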;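 further: plate controls were DMSO neutral control for no effect and GW8510 at 10 µM for full effect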
# dFosB act = mouse delta FosB homodimer activation; P13346; purified delta FosB, TAMRA-CDK5 oligo fluorescence polarization; percent of positive-control signal above neutral wells; activation, % at 25 µM; hit rate 0.99% among 340,000; AID 493131;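 active means mean activation above about 17%, with every replicate also reaching it, limit read from the data, passing the limit was not always enough; inconclusive means only one of the two conditions met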
# PvdQ inh = blocks Pseudomonas aeruginosa PvdQ acylase activity | hit rate 0.063% among 340,000 | inhibition, % at 10 µM | purified PvdQ acylase, fluorescence plate reader; in the data active means inhibition above about 30%, passing the limit was not always enough; inconclusive means no clear call, values can overlap the other calls;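 further: 0% = vehicle neutral wells and 100% = reference inhibitor wells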
# SIRT5 block = inhibitors of human sirtuin-5 desuccinylase; Q9NXA8; Purified SirT5, succinyl-peptide AMC, trypsin-coupled fluorescence; inhibition, % at 15 µM; hit rate 1.1% among 330,000; in the data active means inhibition above about 15%; inconclusive means no clear call, values can overlap the other calls
# Target sequence (Q9NXA8 whole entry, looked up): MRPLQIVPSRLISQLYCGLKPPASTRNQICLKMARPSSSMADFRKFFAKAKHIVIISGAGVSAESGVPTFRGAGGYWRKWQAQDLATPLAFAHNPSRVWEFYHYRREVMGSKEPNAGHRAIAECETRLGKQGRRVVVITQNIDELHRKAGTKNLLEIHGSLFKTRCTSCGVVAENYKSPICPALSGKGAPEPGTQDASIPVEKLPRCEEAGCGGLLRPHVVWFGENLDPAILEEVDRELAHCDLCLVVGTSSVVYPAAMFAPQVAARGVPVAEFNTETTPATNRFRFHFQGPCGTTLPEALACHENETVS
# An asterisk follows results filed as active; ? = inconclusive; · = no result given. Rows were chosen to be rich in hits. Some 2.8% of all compounds tested hit in one or more screens of this group.
SMILES,FGF22 binding,PglD inh,CDK5 p35 inh,dFosB act,PvdQ inh,SIRT5 block
CCC1CN2CCc3cc(OC)c(OC)cc3C2CC1CC1NCCc2c1[nH]c1ccc(O)cc21 (stereo not drawn),-1,·,2,29*,-23,·
COC(=O)[C@@H](N)CCCN=C(N)N[N+](=O)[O-],0,-1,0,1,-2,2
Cc1cc(C=O)c(C)n1C(C)C,43*,·,-3,-9,-13,-1
CN1CCN(c2ccc(N)cc2Cl)CC1,0,·,2,33*,7,1
CCOC(=O)C1(c2ccccc2)CCN(CCC(=O)Nc2cccc(Br)c2)CC1,0,2,1,18*,-4,-2
O=C(O)[C@@H]1[C@@H](CO)[C@@H]2Cn3c(ccc(-c4cccc(F)c4)c3=O)[C@H]1N2CCc1ccccc1,0,-2,·,·,·,4
COc1cc2c(ccc3c4cc(OC)c(OC)cc4c[n+](C)c23)cc1O,43,·,1,33*,-12,·
COC(=O)[C@H]1[C@H](CO)[C@H]2Cn3c(ccc(-c4ccccc4)c3=O)[C@@H]1N2C(=O)c1ccccc1F,0,2,·,·,·,-20
COC(=O)[C@H]1[C@H](CO)[C@H]2Cn3c(ccc(C4=CCCC4)c3=O)[C@@H]1N2Cc1ccccn1,0,0,·,·,·,-3
CCN(CCCl)c1cc(CN(C)C)cc(NC(=O)c2ccc(C(=O)Nc3cc(CN(C)C)cc(N(CC)CCCl)c3)cc2)c1,0,·,3,38*,-6,-6
O=C(O)[C@@H]1[C@@H](CO)[C@@H]2Cn3c(ccc(-c4ccccc4)c3=O)[C@H]1N2S(=O)(=O)c1ccccc1F,0,0,·,·,·,9
O=C(O)[C@@H]1[C@@H](CO)[C@@H]2Cn3c(ccc(C4=CCCC4)c3=O)[C@H]1N2C(=O)Cc1ccccn1,·,1,·,·,·,-16
CCOc1ccc(NC(=O)c2c(O)[nH]c(=O)[nH]c2=O)cc1,0,-6,2,-4,-11,1
CCn1c(O)c(C=Nc2ccc(S(N)(=O)=O)cc2)c(=O)[nH]c1=S,·,·,-3,20*,6,·
CCN(CC)C(=O)c1ccc(NC(=O)COc2ccccc2F)cc1,41,5,2,-2,6,21*
COc1ccc(CCn2c(O)c(C=Nc3ccc(F)cc3)c(=O)[nH]c2=O)cc1OC,0,2,·,·,·,16*
CCOC(=O)c1c(/N=C/c2c(O)n(-c3ccccc3F)c(=S)[nH]c2=O)sc2c1CCCC2,·,-4,2,23*,2,·
COc1ccccc1CN1[C@H](CO)[C@@H](c2ccccc2)C12CN(C(=O)Cc1ccccc1)C2,0,·,·,·,·,-5
NS(=O)(=O)c1ccc(N=Cc2c(O)n(C3CCCCC3)c(=O)n(C3CCCCC3)c2=O)cc1,·,2,1,-11,4,·
O=C1NC(=O)C(=Cc2ccc(-c3ccc(F)cc3O)o2)C(=O)N1,43*,-6,2,-1,8,0
COC(=O)[C@@H]1[C@@H](CO)[C@@H]2Cn3c(ccc(C4=CCCCC4)c3=O)[C@H]1N2C(=O)NC(C)C,0,5,·,·,·,-11
CCn1c(O)c(C=Nc2ccc(S(N)(=O)=O)cc2)c(=O)n(CC)c1=S,0,·,0,19*,-8,-1
COc1cccc(CC(=O)N(C)C2CCCN(Cc3ccccc3F)C2)c1 (stereo not drawn),0,-4,1,-2,5,18*
COC(=O)[C@@H]1[C@@H](CO)[C@@H]2Cn3c(ccc(-c4ccc(F)cc4)c3=O)[C@H]1N2Cc1ccccc1,0,1,·,·,·,-2
COc1ccc(OC)c(CC(=O)N(C)C2CCCN(Cc3ccccc3F)C2)c1 (stereo not drawn),0,5,-1,-7,-4,0
SMILES,FGF22 binding,PglD inh,CDK5 p35 inh,dFosB act,PvdQ inh,SIRT5 block
c1cc(-c2ccc(C3[C@H]4CNC[C@@H]3N4CC3CC3)cc2)ccn1 (stereo partly drawn),·,·,·,·,·,1
Cc1cccc(S(=O)(=O)N2[C@@H]3Cn4c(ccc(-c5ccncc5)c4=O)[C@H]2[C@@H](C(=O)O)[C@@H]3CO)c1,0,-1,·,·,·,-59
c1ccc(CNC2CN3CCC2CC3)cc1 (stereo not drawn),·,0,0,-4,-27,·
COc1ccc(F)cc1C(=O)C1CCCN(Cc2ccc(O)cc2)C1 (stereo not drawn),0,-5,1,-11,-3,17*
CCCCn1c(O)c(/C=N/N2CCCCC2c2cccnc2)c(=O)[nH]c1=S (stereo not drawn),·,5,0,2,-5,-5
COCOC1CCC2C3CCC4=CC(=O)CCC4=C3C=CC12C (stereo not drawn),0,-3,2,-19,5,5
CC(C)OC(=O)Nc1ccc(N=C(N)N[N+](=O)[O-])cc1,43*,·,1,-3,-10,-1
CCCn1c(C)cc(C=O)c1C,0,·,0,5,-9,-1
CC12CCC3C(CC=C4CC5(CCC43C)OCCO5)C1CCC2=O (stereo not drawn),44*,1,0,-5,7,8
O=C(Cc1ccccc1)N1CC2(C1)[C@H](c1ccccc1)[C@@H](CO)N2Cc1cccc(F)c1,0,·,·,·,·,0
Cc1ccc(-n2c(O)c(/C=N/N3CCCCC3c3cccnc3)c(=O)[nH]c2=S)cc1 (stereo not drawn),43*,·,1,?,6,6
Cc1ccc(N2Cc3ccccc3C2=N)cc1[N+](=O)[O-],0,·,1,-2,-18,26*
COc1ccc(F)cc1C(=O)C1CCCN(Cc2cnc(C)s2)C1 (stereo not drawn),0,·,-6,-2,-11,-1
CSc1ccc(CNC2CN3CCC2CC3)cc1 (stereo not drawn),0,-5,-1,2,-16,29*
CCN1[C@@H]2Cn3c(ccc(-c4cccc(C(=O)N(C)C)c4)c3=O)[C@H]1[C@@H](C(=O)OC)[C@@H]2CO,0,2,·,·,·,-1
CC1(O)CCC2C3CCC4=CC(=O)CCC4=C3C=CC21C (stereo not drawn),43*,-1,2,7,-2,·
Cc1ccccc1-c1ccc([C@@H]2[C@H]3CN(C(=O)Cc4ccccn4)CCCCN3[C@H]2CO)cc1,0,2,·,·,·,3
COc1ccc(Cc2nccc3cc(OC)c(OC)cc23)cc1OC,0,-7,2,-5,10,-5
COC(=O)[C@H]1[C@H](CO)[C@H]2Cn3c(ccc(C4=CCCC4)c3=O)[C@@H]1N2CC1CCCC1,·,·,·,·,·,-5
COc1ccc2nc3oc(C(=O)N4CCC5(CC4)OCCO5)cc3cc2c1,44*,·,0,-20,-1,-5
O=C1CC=C2C3CC4N(CCC45c4cc(O)c(O)cc4N1C25)CC3=CCBr (stereo not drawn),0,·,24,51*,-15,0
CC(=O)Nc1ccc(OCCF)cc1,43*,·,-1,-7,-2,8
